Experiment [1] can be described thus: antimalarial activity against Dd2 strain (AID 2302;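 active means growth inhibition above 50% at the single 2 µM test dose, taken to imply half-maximal potency below 2 µM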;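 further: 0% = DMSO untreated growth and 100% = chloroquine plus artemisinin killed control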). Conditions: P. falciparum Dd2 in RBCs, LDH growth readout, 72 h; at 2 µM; stronger effect = higher value.
Experiment [2] in a line: human hepatoma cell viability loss – ATP luminescence, cytotoxicity control for P. falciparum antimalarial project, primary screen (AID 2303;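 active means inhibition above 50%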;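 further: 0% = DMSO wells and 100% = digitonin-killed cells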). Conditions: HepG2 viability, 24-48 h, at 10 µM, stronger effect = higher value.
Experiment [3] addresses L-lactate dehydrogenase (Plasmodium falciparum (isolate CDC / Honduras)) (UniProt Q27743). Nature of the experiment: PfLDH activity inhibition – cell lysate, 3D7 strain, counter-screen for P. falciparum growth inhibition project (AID 2304).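 Further: 0% = vehicle and 100% = reference inhibitor.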 Conditions: P. falciparum 3D7 crude extract, LDH APAD/NBT absorbance; at 2 µM; stronger effect = higher value. Background: Counterscreens check selectivity or assay interference.

Experiment [4] can be described thus: inhibition of 3D7 malaria parasite growth – strain 3D7 (AID 2306).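 Further: 0% = DMSO wells and 100% = chloroquine plus artemisinin control wells.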 Conditions: P. falciparum 3D7 erythrocytic growth, LDH absorbance, 72 h; at 2 µM; stronger effect = higher value.
Experiment [5] addresses Calcium-dependent protein kinase 1 (Plasmodium falciparum (isolate 3D7)) (UniProt P62344). Nature of the experiment: PfCDPK1 kinase inhibitors, biochemical, TCAMS library (AID 1159585; cut-off not given, nearly all actives have IC50 up to about 0.98 µM;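 further: inhibitors leave more ATP so luminescence rises with inhibition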). The note with it: recombinant PfCDPK1, Kinase-Glo ATP depletion luminescence. A general note: Kinase-Glo reads ATP consumption through a luciferase reaction.
In experiment [6] the target is Plasmodium falciparum protein kinase 6 (PK6, PF3D7_1337100) (UniProt Q8IDW1). The experiment in a line: PfPK6 kinase inhibitors, biochemical, TCAMS library (AID 1159586). The note with it: recombinant PfPK6, Kinase-Glo ATP depletion luminescence.
For experiment [7], the target named is Protein kinase 7 (PK7), Plasmodium falciparum 3D7 (PF3D7_0213400) (UniProt Q7YTF7). Nature of the experiment: inhibition of Plasmodium PK7 catalytic activity – biochemical, TCAMS antimalarial set, Kinase-Glo luminescence (AID 1159587). Conditions: recombinant PfPK7, Kinase-Glo ATP depletion luminescence.
The target of experiment [8] is Calcium-dependent protein kinase 4 (Plasmodium falciparum (isolate 3D7)) (UniProt Q8IBS5). The experiment in a line: PfCDPK4 kinase inhibitors, biochemical, TCAMS library (AID 1159588; cut-off not given, nearly all actives have IC50 up to about 0.91 µM). Conditions: recombinant PfCDPK4, Kinase-Glo ATP depletion luminescence.

Values without a mark were called inactive. For some of these results: Entries with a potency or affinity are not part of this list. Activity calls are given as the source filed them. Unless noted, how the calls were made is not given here.

Sequence of L-lactate dehydrogenase (Plasmodium falciparum (isolate CDC / Honduras)) (Q27743 whole entry, looked up): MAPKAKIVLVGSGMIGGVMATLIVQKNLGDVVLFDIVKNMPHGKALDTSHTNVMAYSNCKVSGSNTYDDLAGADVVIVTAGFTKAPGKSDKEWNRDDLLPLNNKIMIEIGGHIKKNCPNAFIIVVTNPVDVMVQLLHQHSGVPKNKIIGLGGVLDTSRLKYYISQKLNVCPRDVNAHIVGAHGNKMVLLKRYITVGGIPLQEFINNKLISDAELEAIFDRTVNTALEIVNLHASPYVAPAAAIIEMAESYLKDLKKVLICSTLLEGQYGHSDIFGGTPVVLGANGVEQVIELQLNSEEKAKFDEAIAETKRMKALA
Sequence of Protein kinase 7 (PK7), Plasmodium falciparum 3D7 (PF3D7_0213400) (Q7YTF7 1-343): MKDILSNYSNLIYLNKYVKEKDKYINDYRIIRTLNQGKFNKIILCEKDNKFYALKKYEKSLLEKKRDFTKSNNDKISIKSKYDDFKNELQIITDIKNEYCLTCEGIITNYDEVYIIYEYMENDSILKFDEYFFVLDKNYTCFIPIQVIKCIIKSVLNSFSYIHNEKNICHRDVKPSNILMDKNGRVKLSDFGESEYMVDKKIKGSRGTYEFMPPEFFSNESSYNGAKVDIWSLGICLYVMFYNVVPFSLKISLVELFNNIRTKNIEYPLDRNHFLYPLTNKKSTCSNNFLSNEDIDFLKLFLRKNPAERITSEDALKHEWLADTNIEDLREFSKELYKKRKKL
Sequence of Calcium-dependent protein kinase 4 (Plasmodium falciparum (isolate 3D7)) (Q8IBS5 whole entry, looked up): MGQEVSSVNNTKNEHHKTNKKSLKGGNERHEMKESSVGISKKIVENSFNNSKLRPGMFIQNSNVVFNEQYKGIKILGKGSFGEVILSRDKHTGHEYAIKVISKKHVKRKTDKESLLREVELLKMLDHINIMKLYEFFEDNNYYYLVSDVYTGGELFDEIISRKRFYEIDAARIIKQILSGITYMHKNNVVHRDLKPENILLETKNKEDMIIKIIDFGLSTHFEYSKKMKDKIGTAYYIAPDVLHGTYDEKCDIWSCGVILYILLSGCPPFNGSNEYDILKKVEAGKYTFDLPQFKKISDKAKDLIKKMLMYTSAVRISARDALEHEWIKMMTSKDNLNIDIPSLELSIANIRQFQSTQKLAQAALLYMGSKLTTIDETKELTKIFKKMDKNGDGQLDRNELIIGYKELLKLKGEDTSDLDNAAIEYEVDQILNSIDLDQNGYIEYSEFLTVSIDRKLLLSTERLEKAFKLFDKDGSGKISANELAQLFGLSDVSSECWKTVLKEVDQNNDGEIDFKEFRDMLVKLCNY
Sequence of Calcium-dependent protein kinase 1 (Plasmodium falciparum (isolate 3D7)) (P62344 whole entry, looked up): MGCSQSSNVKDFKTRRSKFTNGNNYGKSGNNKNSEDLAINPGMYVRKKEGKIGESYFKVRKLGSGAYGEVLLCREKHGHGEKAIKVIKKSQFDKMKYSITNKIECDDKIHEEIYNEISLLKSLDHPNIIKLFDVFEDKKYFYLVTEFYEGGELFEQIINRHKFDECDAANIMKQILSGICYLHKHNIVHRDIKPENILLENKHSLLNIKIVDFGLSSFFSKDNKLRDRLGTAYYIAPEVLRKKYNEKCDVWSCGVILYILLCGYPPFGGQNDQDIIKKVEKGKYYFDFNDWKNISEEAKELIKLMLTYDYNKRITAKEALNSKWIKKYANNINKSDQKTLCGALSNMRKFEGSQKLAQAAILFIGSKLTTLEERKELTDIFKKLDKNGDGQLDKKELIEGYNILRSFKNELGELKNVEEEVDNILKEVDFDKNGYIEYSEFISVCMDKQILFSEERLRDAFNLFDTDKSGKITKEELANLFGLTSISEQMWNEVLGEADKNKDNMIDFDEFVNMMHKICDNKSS
Sequence of Plasmodium falciparum protein kinase 6 (PK6, PF3D7_1337100) (Q8IDW1 1-305): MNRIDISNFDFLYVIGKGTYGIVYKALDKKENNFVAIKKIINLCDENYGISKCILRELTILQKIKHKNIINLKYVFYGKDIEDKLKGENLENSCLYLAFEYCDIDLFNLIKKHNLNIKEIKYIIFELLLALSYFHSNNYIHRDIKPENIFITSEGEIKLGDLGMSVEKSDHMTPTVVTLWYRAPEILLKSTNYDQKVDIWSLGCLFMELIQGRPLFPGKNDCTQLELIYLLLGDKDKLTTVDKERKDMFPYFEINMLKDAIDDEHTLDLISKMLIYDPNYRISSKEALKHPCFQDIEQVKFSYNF

Turning to `O=C(NCc1cccc(F)c1)Nc1ccc(-c2ccc(-c3nc4ccc(C(F)(F)F)cc4[nH]3)cc2)cc1`, the growth inhibition in experiment [1] was 24%; in experiment [4] it was 100% (active). Further, the inhibition (as a rule, the relative decrease from the control value, in per cent) in experiment [2] was 46%; in experiment [3] it was 0%. Further, the outcome in experiment [5], in experiment [6], in experiment [7] and in experiment [8] was inactive.
Consider `O=S(=O)(NCCN1CCCC1)c1ccc(-c2ccc(CNCc3ccsc3)cc2)s1`, for which the values for the growth inhibition in experiment [1] and in experiment [4] were 40% and 99% (active), respectively. In addition, the inhibition in experiment [2] is 31%; in experiment [3], 7%. Further, the result in experiment [5], in experiment [6], in experiment [7] and in experiment [8] was inactive.
With `CCCc1cc(NCC)nc(Nc2ccc(C)cc2)n1`, the figures for the growth inhibition in experiment [1] and in experiment [4] were 16% and 95% (active), respectively. In addition, the inhibition in experiment [2] was 22%; in experiment [3], -1%. The result in experiment [5], in experiment [6], in experiment [7] and in experiment [8] was inactive.
For `CCCCCCOc1ccc(C(N)=NCc2ccccc2)c2c1CCCC2`, the results for the growth inhibition in experiment [1] and in experiment [4] were 35% and 96% (active), respectively. Moreover, the values for the inhibition in experiment [2] and in experiment [3] were 62% (active) and -3%, respectively. In addition, the result in experiment [5], in experiment [6], in experiment [7] and in experiment [8] was inactive.
Turning to `CCOc1cccc(C2c3c(oc4ccccc4c3=O)C(=O)N2CCN(CC)CC)c1` (stereo not given), the results for the growth inhibition in experiment [1] and in experiment [4] were 66% (active) and 100% (active), respectively. Also, the figures for the inhibition in experiment [2] and in experiment [3] were 5% and -2%, respectively. The outcome in experiment [5], in experiment [6], in experiment [7] and in experiment [8] was inactive.
For `CCCCCCCCNCc1c(O)ccc2ccccc12`, the results for the growth inhibition in experiment [1] and in experiment [4] were 94% (active) and 99% (active), respectively. Further, the inhibition in experiment [2] is -11%; in experiment [3] it was 0%. The outcome in experiment [5], in experiment [6], in experiment [7] and in experiment [8] was inactive.
On to `CCc1cn(CCc2ccccc2)c2ccc(C(=O)N[C@@H](Cc3ccccc3)[C@H](O)CNC(C)(C)CCCC(C)C)cc12`, for which the growth inhibition is 99% (active) in experiment [1] and 98% (active) in experiment [4]. Also, the inhibition in experiment [2] is 66% (active); in experiment [3] it was 5%. The result in experiment [5], in experiment [6], in experiment [7] and in experiment [8] was inactive.
Consider `Cc1c(Cc2ccc(F)cc2)c(Cl)nc2nc(N)nc(N)c12`, for which the growth inhibition in experiment [1] is 1%; in experiment [4], 92% (active). In addition, the inhibition in experiment [2] is 66% (active); in experiment [3], -2%. Also, the result in experiment [5], in experiment [6], in experiment [7] and in experiment [8] was inactive.
Regarding `Cc1c(C(=O)N2CCCC(C(F)(F)F)C2)sc2cccc(F)c12` (stereo not given), the figures for the growth inhibition in experiment [1] and in experiment [4] were 89% (active) and 99% (active), respectively. Also, the results for the inhibition in experiment [2] and in experiment [3] were -4% and 1%, respectively. Further, the outcome in experiment [5], in experiment [6], in experiment [7] and in experiment [8] was inactive.
In the case of `COC(=O)c1cccc(NC(=O)NC2CCN(c3ccnc(Nc4cc(OC)c(OC)c(OC)c4)n3)C2)c1` (stereo not given), the figures for the growth inhibition in experiment [1] and in experiment [4] were 68% (active) and 99% (active), respectively. Besides, the inhibition in experiment [2] is 7%; in experiment [3], 3%. For the same molecule, the result in experiment [5], in experiment [6], in experiment [7] and in experiment [8] was inactive.
Consider `Cc1cc(OCC2CCN(c3ncc(C(=O)Nc4ccccc4)cc3Cl)CC2)ccc1F`, for which the values for the growth inhibition in experiment [1] and in experiment [4] were 87% (active) and 91% (active), respectively. Further, the values for the inhibition in experiment [2] and in experiment [3] were 27% and -2%, respectively. In addition, the result in experiment [5], in experiment [6], in experiment [7] and in experiment [8] was inactive.
For the molecule `O=C(Nc1ccc(N2CCCCC2)c(Cl)c1)c1ccc(Br)o1`, the growth inhibition in experiment [1] and in experiment [4] was 94% (active) throughout. The values for the inhibition in experiment [2] and in experiment [3] were -8% and -1%, respectively. In addition, the outcome in experiment [5], in experiment [6], in experiment [7] and in experiment [8] was inactive.
On to `CC(C)[C@H](NC(=O)c1c(F)cccc1F)C(=O)Nc1ccc(Cc2nc3ccccc3s2)cc1`, for which the growth inhibition in experiment [1] was 72% (active); in experiment [4], 82% (active). Further, the figures for the inhibition in experiment [2] and in experiment [3] were 3% and 0%, respectively. Further, the result in experiment [5], in experiment [6], in experiment [7] and in experiment [8] was inactive.
`Nc1cc(-c2cc3c(OCc4ccccc4)cccc3[nH]2)ccn1`: the growth inhibition in experiment [1] was 15%; in experiment [4], 85% (active). Also, the inhibition is 23% in experiment [2] and 4% in experiment [3]. The result in experiment [5], in experiment [6], in experiment [7] and in experiment [8] was inactive.
For `c1ccc(Oc2ccc(Nc3ccnc4cc(-c5ccc(CN6CCCCC6)o5)ccc34)cc2)nc1`, the growth inhibition is 100% (active) in experiment [1] and 101% (active) in experiment [4]. The inhibition in experiment [2] is 18%; in experiment [3], -4%. The outcome in experiment [5], in experiment [6], in experiment [7] and in experiment [8] was inactive.
In the case of `CCOC(=O)c1ccc(NC(=O)Nc2ccc(-c3cccc(-c4nc5c(C)cccc5[nH]4)c3)cc2)cc1`, the growth inhibition in experiment [1] is 100% (active); in experiment [4], 101% (active). In addition, the inhibition in experiment [2] was 91% (active); in experiment [3] it was -2%. Further, the outcome in experiment [5], in experiment [6], in experiment [7] and in experiment [8] was inactive.
Consider `COc1ccc(-c2nc3nc4ccccc4cc3[nH]2)c(OCC(O)CNC(C)C)c1` (stereo not given), for which the growth inhibition is 96% (active) in experiment [1] and 98% (active) in experiment [4]. Also, the figures for the inhibition in experiment [2] and in experiment [3] were 19% and -1%, respectively. The result in experiment [5], in experiment [6], in experiment [7] and in experiment [8] was inactive.
Take `CCOC(=O)c1cnc2c(OC)cc(OC)c(Cl)c2c1Nc1cccc(C)c1`: the growth inhibition in experiment [1] was 20%; in experiment [4] it was 95% (active). Moreover, the inhibition is 0% in experiment [2] and -2% in experiment [3]. The result in experiment [5], in experiment [6], in experiment [7] and in experiment [8] was inactive.
For `Cc1cccc(NC(c2cccs2)c2c(NC(=O)c3ccccc3)sc(C)c2C)n1` (stereo not given), the growth inhibition in experiment [1] is 80% (active); in experiment [4], 88% (active). The inhibition in experiment [2] was -8%; in experiment [3], 1%. Besides, the outcome in experiment [5], in experiment [6], in experiment [7] and in experiment [8] was inactive.
With `O=C(NCc1cccc(OC(F)(F)F)c1)c1cnc2c(c1)nc(-c1cnc(-c3ccccc3)[nH]1)n2CCc1cnc[nH]1`, the results for the growth inhibition in experiment [1] and in experiment [4] were 47% and 99% (active), respectively. Moreover, the figures for the inhibition in experiment [2] and in experiment [3] were 0% and -10%, respectively. The outcome in experiment [5], in experiment [6], in experiment [7] and in experiment [8] was inactive.
